Experimental data from PubChem BioAssay (EPA / NIEHS).
More than one record can exist for a structure, and the calls need not agree. The source made the active and inactive calls. Rule for the calls: active = hit-call score of the fitted dose curve at least 0.9, where 1 is the maximum; inactive = score below 0.9.

Experiments:
[1] = BSK_3C_TissueFactor: BioMAP Diversity Plus: 3C Assay for Tissue Factor Biomarker Activity (AID 2282997); conditions: BioMAP 3C HUVEC, tissue factor biomarker readout; actives raise or lower the signal
Method in brief: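 Readout: Tissue Factor ELISA. Cells: human primary umbilical vein endothelium. Time: 24 h after dosing. Analysis: bidirectional fit, DMSO baseline.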

[2] = BSK_3C_uPAR: BioMAP Diversity Plus: 3C Assay for Urokinase-type plasminogen activator receptor (uPAR) Biomarker Activity (AID 2282998); conditions: BioMAP 3C HUVEC, uPAR biomarker ELISA; actives raise or lower the signal
Method in brief: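 HUVEC primary cells; 24 h post-dose; uPAR by ELISA; gain or loss of signal fitted bidirectionally vs DMSO baseline.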

[3] = BSK_4H_Eotaxin3: BioMAP Diversity Plus: 4H Assay for Eotaxin 3 Biomarker Activity (AID 2283000); conditions: primary human endothelial cells (HUVEC); actives raise or lower the signal
Method in brief: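 HUVEC, 24 h post-dose, ELISA for Eotaxin-3/CCL26. Gain or loss of signal fitted bidirectionally vs DMSO baseline.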

[4] = read-out: Intercellular Adhesion Molecule 1 (ICAM1), ICAM1 (gene 3383); assay: BSK_3C_ICAM1: BioMAP Diversity Plus: 3C Assay for Intercellular Adhesion Molecule 1 (ICAM1) Biomarker Activity (AID 2283003); conditions: primary human endothelial cells (HUVEC); actives raise or lower the signal
Method in brief: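 Using DMSO as baseline, bidirectional curve fitting was applied to ICAM-1 ELISA signals from HUVEC in the 3C system, measured 24 h after compound addition.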

[5] = BSK_3C_Proliferation: Cell Proliferation Assessment in the BioMAP Diversity Plus: 3C Assay (AID 2283006); conditions: primary human endothelial cells (HUVEC);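 for AC50: potency may reflect either rise or fall in cell number versus DMSO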
Method in brief: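 Measured here: sulforhodamine B (0.1%) staining of TCA-fixed sub-confluent umbilical vein endothelial cultures 48 h post-dosing, absorbance 560 nm. DMSO served as negative control and baseline; both signal gain and loss were modelled.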

[6] = read-out: Interleukin-1 alpha (IL1a), IL1A (gene 3552); assay: BSK_BE3C_IL1a: BioMAP Diversity Plus: BE3C Assay for Interleukin-1 alpha (IL1a) Biomarker Activity (AID 2283016); conditions: primary human bronchial epithelial cells; actives raise or lower the signal
Method in brief: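 Measured in human lung primary bronchial epithelial cells: IL-1a by ELISA at 24 h after dosing, with bidirectional fitting against DMSO.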

[7] = read-out: Monocyte Chemoattractant Protein-1 (MCP1), CCL2 (gene 6347); assay: BSK_3C_MCP1: BioMAP Diversity Plus: 3C Assay for Monocyte Chemoattractant Protein-1 (MCP1) Biomarker Activity (AID 2283017); conditions: primary human endothelial cells (HUVEC); actives raise or lower the signal
Method in brief: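 Primary human umbilical vein endothelial cells (3C system) were exposed to test chemical for 24 h, after which MCP-1 was quantified by ELISA. Activity was fitted bidirectionally against DMSO as negative control and baseline.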

[8] = read-out: Monocyte Chemoattractant Protein-1 (MCP1), CCL2 (gene 6347); assay: BSK_4H_MCP1: BioMAP Diversity Plus: 4H Assay for Monocyte Chemoattractant Protein-1 (MCP1) Biomarker Activity (AID 2283018); conditions: primary human endothelial cells (HUVEC); actives raise or lower the signal
Method in brief: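 Primary human umbilical vein endothelium is exposed to chemical for 24 h before MCP-1 is assayed by ELISA. Concentration-response fitted bidirectionally relative to DMSO.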

[9] = read-out: Human Leukocyte Antigen - DR isotype (HLADR), HLA-DRA (gene 3122); assay: BSK_3C_HLADR: BioMAP Diversity Plus: 3C Assay for Human Leukocyte Antigen - DR isotype (HLADR) Biomarker Activity (AID 2283019); conditions: primary human endothelial cells (HUVEC); actives raise or lower the signal
Method in brief: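 Primary human umbilical vein endothelial cells (3C system) were dosed with compound and cell-surface HLA-DR was quantified by ELISA at 24 h. Activity was fitted bidirectionally against DMSO as negative control and baseline.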

[10] = read-out: Interleukin-8 (IL8), CXCL8 (gene 3576); assay: BSK_3C_IL8: BioMAP Diversity Plus: 3C Assay for Interleukin-8 (IL8) Biomarker Activity (AID 2283020); conditions: primary human endothelial cells (HUVEC); actives raise or lower the signal
Method in brief: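 Using DMSO-treated wells as the baseline, bidirectional curve fitting was applied to ELISA-measured IL-8 from human umbilical vein endothelial cultures sampled 24 h after compound addition.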

[11] = read-out: Monokine induced gamma interferon (MIG), CXCL9 (gene 4283); assay: BSK_3C_MIG: BioMAP Diversity Plus: 3C Assay for Monokine induced gamma interferon (MIG) Biomarker Activity (AID 2283021); conditions: primary human endothelial cells (HUVEC); actives raise or lower the signal;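 for AC50: MIG protein level measured by immunoassay in the treated endothelial cultures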
Method in brief: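 ELISA-measured MIG in dosed HUVEC 3C cultures at 24 h, analysed by bidirectional fitting with DMSO defining baseline activity.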

[12] = BSK_3C_SRB: Viability Assessment in the BioMAP Diversity Plus: 3C Assay (AID 2283023); conditions: primary human endothelial cells (HUVEC);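 note: fitted both ways against DMSO so a hit may be signal rise or drop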
Method in brief: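 Primary human umbilical vein endothelial cells in the 3C system were read 24 h after compound dosing. Total protein was stained with 0.1% sulforhodamine B after 10% TCA fixation and read at 560 nm, with bidirectional fitting against DMSO as baseline.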

[13] = read-out: serum amyloid A (SAA), SAA1 (gene 6288); assay: BSK_CASM3C_SAA: BioMAP Diversity Plus: CASM3C Assay for serum amyloid A (SAA) Biomarker Activity (AID 2283049); conditions: primary human coronary artery smooth muscle cells; actives raise or lower the signal
[14] = read-out: Interferon-gamma inducible Protein 10 (IP10), CXCL10 (gene 3627); assay: BSK_hDFCGF_IP10: BioMAP Diversity Plus: hDFCGF Assay for Interferon-gamma inducible Protein 10 (IP10) Biomarker Activity (AID 2283053); conditions: primary human foreskin fibroblasts; actives raise or lower the signal
Method in brief: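 Chemical-treated human skin fibroblasts (primary) were sampled at 24 h for IP-10 by ELISA. Both increases and decreases relative to DMSO were scored.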

[15] = read-out: Vascular cell adhesion molecule 1 (VCAM1), VCAM1 (gene 7412); assay: BSK_CASM3C_VCAM1: BioMAP Diversity Plus: CASM3C Assay for Vascular cell adhesion molecule 1 (VCAM1) Biomarker Activity (AID 2283055); conditions: primary human coronary artery smooth muscle cells; actives raise or lower the signal;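 note: VCAM-1 protein level quantified by ELISA on the cells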
[16] = read-out: Monokine induced gamma interferon (MIG), CXCL9 (gene 4283); assay: BSK_hDFCGF_MIG: BioMAP Diversity Plus: hDFCGF Assay for Monokine induced gamma interferon (MIG) Biomarker Activity (AID 2283063); conditions: primary human foreskin fibroblasts; actives raise or lower the signal
Method in brief: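 ELISA read-out of MIG from primary human dermal fibroblasts 24 h post-dosing. Gain or loss of signal fitted bidirectionally, DMSO as baseline.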

[17] = read-out: Matrix Metallopeptidase 1 (MMP1), MMP1 (gene 4312); assay: BSK_hDFCGF_MMP1: BioMAP Diversity Plus: hDFCGF Assay for Matrix Metallopeptidase 1 (MMP1) Biomarker Activity (AID 2283064); conditions: primary human foreskin fibroblasts; actives raise or lower the signal
Method in brief: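 MMP1 levels quantified by ELISA 24 h after dosing human dermal fibroblast cultures, with parallel SRB total-protein staining for overt cytotoxicity. Data fitted in both directions against DMSO baseline.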

[18] = read-out: E-selectin (Homo sapiens) (UniProt P16581); assay: BSK_SAg_Eselectin: BioMAP Diversity Plus: SAg Assay for Eselectin Biomarker Activity (AID 2283091); conditions: primary human HUVEC with PBMC; actives raise or lower the signal
Method in brief: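 HUVEC co-cultured with PBMC, compound dosed then read at 24 h; E-selectin measured by ELISA. Activity fitted bidirectionally against DMSO as negative control and baseline.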

[19] = BSK_SAg_PBMCCytotoxicity: PBMC Cytotoxicity Assessment in the BioMAP Diversity Plus: SAg Assay (AID 2283093); conditions: primary human HUVEC with PBMC;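 note: PBMC viability measured as Alamar Blue reduction fluorescence at 546/580 nm; fitted both ways against DMSO so a hit may be loss or gain of signal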;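 for AC50: PBMC superantigen activated with SEB plus TSST-1 one hour after compound addition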
Method in brief: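 Alamar Blue reduction (6 h, ex/em 546/580 nm) read after 90 h culture of PBMC pre-dosed 1 h then stimulated with SEB plus TSST-1, 20 ng/mL each. Gain or loss of signal fitted relative to DMSO.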

[20] = read-out: Interleukin-8 (IL8), CXCL8 (gene 3576); assay: BSK_SAg_IL8: BioMAP Diversity Plus: SAg Assay for Interleukin-8 (IL8) Biomarker Activity (AID 2283094); conditions: primary human HUVEC with PBMC; actives raise or lower the signal
Method in brief: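 Primary human endothelial cells with PBMC, exposed 24 h; IL-8 determined by ELISA, analysed bidirectionally relative to DMSO.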

Measured: AC50

Chain of E-selectin (Homo sapiens) (P16581 whole entry, looked up): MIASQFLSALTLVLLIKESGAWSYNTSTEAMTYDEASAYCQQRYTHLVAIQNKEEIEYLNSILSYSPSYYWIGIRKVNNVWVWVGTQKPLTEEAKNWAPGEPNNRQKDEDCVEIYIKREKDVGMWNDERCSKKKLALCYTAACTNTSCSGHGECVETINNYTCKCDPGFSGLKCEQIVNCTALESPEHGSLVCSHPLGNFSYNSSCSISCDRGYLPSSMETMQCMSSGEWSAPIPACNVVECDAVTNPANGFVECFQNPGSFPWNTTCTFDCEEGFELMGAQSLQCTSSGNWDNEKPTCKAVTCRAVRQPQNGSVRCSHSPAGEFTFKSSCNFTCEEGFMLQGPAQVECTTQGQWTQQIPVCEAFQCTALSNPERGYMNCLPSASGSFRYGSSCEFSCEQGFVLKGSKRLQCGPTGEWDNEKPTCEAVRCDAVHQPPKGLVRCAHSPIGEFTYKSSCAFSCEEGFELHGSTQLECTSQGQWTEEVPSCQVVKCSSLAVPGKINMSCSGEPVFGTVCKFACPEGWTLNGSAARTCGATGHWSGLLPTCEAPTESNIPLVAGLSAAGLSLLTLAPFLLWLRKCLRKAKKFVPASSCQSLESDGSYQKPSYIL

Sc1nc2ccccc2s1
active: [1] 1.09 µM | [3] 3.97 µM | [6] 0.0847 µM | [15] 0.016 µM
inactive: all other assays above

CCC(C)=NO
inactive: all assays above

CC(C)CC(=O)CC(C)CC(C)C (stereo not drawn)
active: [1] 36 µM | [2] 30.9 µM | [3] 33.8 µM | [4] 35.2 µM | [5] 36.6 µM | [6] 31.5 µM | [7] 31.2 µM | [8] 31.1 µM | [9] 35.3 µM | [12] 35.2 µM | [15] 37.2 µM | [19] 33.3 µM
inactive: [10] | [11] | [13] | [14] | [16] | [17] | [18] | [20]

COC(=O)/C=C\C(=O)OC
active: [15] 20 µM | [18] 9.12 µM
inactive: all other assays above

CN(C)c1ccc(C(c2ccccc2)c2ccc(N(C)C)cc2)cc1
active: [1] 2 µM | [3] 8.42 µM | [5] 2.81 µM | [6] 5.43 µM | [7] 11.9 µM | [8] 4.5 µM | [9] 9.37 µM | [10] 5.43 µM | [12] 9.62 µM | [18] 11.3 µM | [20] 8.09 µM
inactive: [2] | [4] | [11] | [13] | [14] | [15] | [16] | [17] | [19]

Cc1cccnc1
inactive: all assays above

CCCCCCCCCCC1CO1 (stereo not drawn)
inactive: [13] | [20]
active: [1] 30.8 µM | [2] 33.7 µM | [3] 36.9 µM | [4] 36.2 µM | [5] 14.7 µM | [6] 31.5 µM | [7] 31 µM | [8] 33.8 µM | [9] 28.6 µM | [10] 32.8 µM | [11] 34.4 µM | [12] 35.2 µM | [14] 34 µM | [15] 3.97 µM | [16] 30.3 µM | [17] 20 µM | [18] 20 µM | [19] 29.5 µM

CN(C)CCC(c1ccc(Cl)cc1)c1ccccn1 (stereo not drawn)
active: [8] 12 µM
inactive: all other assays above

Cc1cc(-n2nc3ccc(Cl)cc3n2)c(O)c(C(C)(C)C)c1
active: [12] 0.342 µM
inactive: all other assays above

CN(C)Cc1cc(C(C)(C)C)c(O)c(C(C)(C)C)c1
active: [13] 5.92 µM | [14] 12.8 µM | [15] 0.15 µM | [16] 20 µM | [17] 20 µM | [18] 20 µM | [19] 28.7 µM | [20] 20 µM
inactive: [1] | [2] | [3] | [4] | [5] | [6] | [7] | [8] | [9] | [10] | [11] | [12] | [13] | [14] | [15] | [16] | [17] | [18] | [19] | [20]

O=C(C(=O)c1ccccc1)c1ccccc1
active: [12] 0.194 µM
inactive: all other assays above

CCCCCCCCCCCCCCCCCC[N+](C)(C)C
active: [1] 5 µM | [2] 1.27 µM | [3] 1.89 µM | [4] 3.46 µM | [5] 1.36 µM | [6] 3.8 µM | [7] 1.68 µM | [8] 0.664 µM | [9] 1.27 µM | [10] 5 µM | [11] 7.62 µM | [12] 1.31 µM | [14] 2.67 µM | [15] 3.73 µM | [16] 3.28 µM | [17] 7.66 µM | [18] 9.19 µM | [19] 3.16 µM | [20] 8.34 µM
inactive: [13]

CCCCCCC(O)CCCCCCCCCCC(=O)OC (stereo not drawn)
active: [8] 8.39 µM
inactive: all other assays above
